# Rows were chosen to be rich in hits. Some 2.8% of all compounds tested hit in one or more screens of this group.
# POLB inh = qHTS Assay for Inhibitors of DNA Polymerase Beta. P06746. Pol beta primer extension/strand displacement, fluorescence kinetic. Potency, µM (highest dose often 114 µM), for the others: at the top dose activity change, negative = inhibition, hits mostly inhibitors. actives 1.3% (n = 340,000). AID 485314, 2010; also: potency is read from the fitted curve at half-maximal effect; % is scaled to controls: 0 for no effect and ±100 for the full control effect
#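 Kinetic readout of DNA synthesis with strand displacement by Pol beta. Compound and 10 nM enzyme sit 15 min at room temperature; 50 nM substrate starts the reaction, read immediately and at 10 min.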
# WRN inhibitor = qHTS for Inhibitors of WRN Helicase; Bifunctional 3'-5' exonuclease/ATP-dependent helicase WRN (Homo sapiens), Q14191; WRN helicase unwinding, fluorescent forked duplex, kinetic; Potency, µM (titrated, usually from 114 µM), without a hit: at the highest dose activity change, negative = inhibition, usual class: inhibitors; actives 0.46% (n = 360,000); also: potency is read from the fitted curve at half-maximal effect; % is scaled to controls: 0 for no effect and ±100 for the full control effect; nearly all actives have a fitted effect of over 55% in size
#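 Fluorescence dequenching readout, ex 525 nm/em 598 nm, kinetic mode: forked duplex DNA (100 nM final) with adjacent fluorophore and quencher unwound by WRN (20 nM final) with 2 mM ATP. Compound preincubation 15 min, room temperature.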
# POLI inh = qHTS for Inhibitors of Polymerase Iota | Potency, µM (highest dose often 115 µM), for the others: at the top dose activity, negative = inhibition, actives largely listed as inhibitors | actives 1% (n = 390,000) | Pol iota fluorescent replication assay, 10 min; also: potency is read from the fitted curve at half-maximal effect
#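 Pol iota at 10 nM preincubated 15 min with compounds at room temperature; reaction started with fluorescent substrate, 50 nM final. Fluorescence read kinetically at 0 and 10 min; buffer-only wells as negative control.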
# Pol eta inh = qHTS for Inhibitors of Polymerase Eta; DNA polymerase eta (Homo sapiens), Q9Y253; recombinant Pol eta, fluorescent DNA replication assay; Potency, µM (doses to about 114 µM), inactives show at the top dose activity change, negative = inhibition, most hits filed as inhibitors; actives 1.2% (n = 390,000); also: potency is read from the fitted curve at half-maximal effect; % is scaled to controls: 0 for no effect and ±100 for the full control effect
#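 Pol eta at 10 nM preincubated with compounds 15 min at room temperature; reaction started with fluorescent substrate (50 nM final) and read kinetically at 0 and 10 min.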
# PI5P4Ka inh = qHTS for Inhibitors of phosphatidylinositol 5-phosphate 4-kinase (PI5P4K); PI5P4Kalpha enzyme, ADP-Glo luminescence, 60 min; active compounds read low; max response, %; actives 1.2% (n = 330,000); AID 652105, 2013; active = max response of -50% or lower; inconclusive = between -30% and -50%; inactive = -30% or higher; also: value at the top dose of about 77 µM; % is scaled to controls: 0 for no effect and ±100 for the full control effect
# Target sequence (P48426 whole entry, looked up): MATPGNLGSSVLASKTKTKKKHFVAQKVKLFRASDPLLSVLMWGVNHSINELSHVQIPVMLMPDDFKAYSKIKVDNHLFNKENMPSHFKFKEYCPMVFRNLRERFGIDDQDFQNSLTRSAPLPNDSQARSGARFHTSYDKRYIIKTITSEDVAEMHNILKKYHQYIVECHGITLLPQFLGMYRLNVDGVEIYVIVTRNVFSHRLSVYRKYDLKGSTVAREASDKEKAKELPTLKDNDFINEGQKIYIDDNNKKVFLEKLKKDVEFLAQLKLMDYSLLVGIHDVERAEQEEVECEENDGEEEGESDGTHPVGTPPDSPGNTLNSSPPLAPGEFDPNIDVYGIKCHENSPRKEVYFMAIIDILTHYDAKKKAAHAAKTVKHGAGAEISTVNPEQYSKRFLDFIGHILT
#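 Reactions run in 0.038 M HEPES pH 7.4, 0.28 mM EGTA, 0.1% CHAPS and 5% DMSO, with PI5P4Kalpha, substrate, compound and 5 microM ATP final, one hour at room temperature. Readout is ADP-Glo luminescence.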
# Pol kappa inh = qHTS for Inhibitors of Polymerase Kappa. Potency, µM (highest dose often 107 µM), inactives show at the top dose activity, negative = inhibition, actives largely listed as inhibitors. actives 0.53% (n = 400,000). purified Pol kappa, fluorescent DNA synthesis assay, 10 min. AID 588579, 2011. DNA polymerase kappa (Homo sapiens), Q9UBT6; also: potency is read from the fitted curve at half-maximal effect; % is scaled to controls: 0 for no effect and ±100 for the full control effect
#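 Readout: fluorescence, taken kinetically at 0 and 10 min. Conditions: 10 nM Pol kappa, 15 min RT compound preincubation, 50 nM substrate final. Controls: enzyme-free buffer wells.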
# Numbers without * were called inactive; ? = inconclusive; / = not tested or not shown; [ ] = dose if it differs, or a comment. Unless noted, calls follow the shape of the dose curve; as a rule, active = well fitted curve in the direction sought with a large enough effect; inconclusive = small, poorly fitted or top-dose-only effect, or another doubt; inactive = no such curve, though single readings can be large; an effect the other way counts as inactive or inconclusive.
SMILES,POLB inh,WRN inhibitor,POLI inh,Pol eta inh,PI5P4Ka inh,Pol kappa inh
Nc1nc(N=Nc2ccc(O)cc2)cc(=O)[nH]1,/,-15%,/,-11%,-52*,/
CN(C)c1ccc(-c2ccc(CCO)cc2)cc1,/,/,?,/,/,-42%
COc1ccc(-n2c(SCC(=O)Nc3cc(C(=O)O)ccc3C)nc3ccccc3c2=O)cc1Cl,-27%,-14%,18%,-3%,-64*,-9%
CC1CCN(c2oc(-c3ccc(COc4ccccc4)o3)nc2C#N)CC1,-2%,/,34%,-21%,/,-1%
Cc1cccc(NC(=O)/C=C/c2cccs2)n1,50µM*,-12%,-7%,9%,-18,?
CC(=O)Nc1nc(=S)ss1,19%,-19%,?,2%,-58*,-5%
Cc1cc(C)nc(N/N=C/C2=C(N3CCOCC3)C(=C\c3ccc(Cl)cc3)/CC2)n1,-7%,-12%,?,-6%,-13,-16%
COc1ccccc1NC(=O)C1=C(C)Nc2nc3ccccc3n2C1c1cccc(Br)c1 (stereo unspecified),-26%,/,33%,-21%,/,-2%
CCOc1ccc(C(=O)Nc2ccc(-c3nc4cc(CC)ccc4o3)cc2)cc1,0%,/,89µM*,-10%,/,-8%
O=C(NCCc1ccc(Cl)cc1)C(=O)NCC(c1cccs1)S(=O)(=O)c1ccccc1 (stereo unspecified),-7%,/,-16%,0%,/,-2%[60.1 µM]
Fc1ccc(Br)cc1C1C=C(c2ccc(Br)s2)Nc2ncnn21 (stereo unspecified),10µM*,-33%,?,28µM*,-16,-9%
COc1ccc(/C=C\c2onc(C)c2S(=O)(=O)N2CCC(C(=O)Nc3cccc(Cl)c3)CC2)cc1,25%,/,14%,-5%,/,-6%
O=C(CSc1nc(Nc2ccc(F)cc2)c2ccccc2n1)c1ccc(F)cc1,4%,/,22%,-23%,/,-2%[60.1 µM]
COCCNC(=O)/C(C#N)=C/c1ccc(O)c([N+](=O)[O-])c1,14%,5%,-7%,0%,?,1%
N#Cc1c(N2CCCCC2)nc(N)c2c(N)nc3c(c12)CC(c1ccccc1)O3 (stereo unspecified),14%,-4%,10%,-12%,-64*,-4%
O=C(Nc1ccc2c(c1)OCCO2)C(c1ccnc2ccccc12)n1c(=O)c(-c2ccco2)nc2ccccc21 (stereo unspecified),/,-4%,/,/,?,/
NC(=O)c1ccsc1NC(=O)COC(=O)c1ccc(Cl)c(N)c1,/,-11%[11.6 µM],?,22µM*,?,-29%
COc1cc(/C=C2/CC/C(=C/c3ccc(O)c(OC)c3)C2=O)ccc1O,18µM*,-34%,40µM*,35µM*,-25,?
O=C(CNC(=O)/C=C/c1ccco1)N=Nc1c(O)[nH]c2ccccc12,8.9µM*,0%,-5%,-11%,-2,7%
COc1cc(/C=N/Nc2nc3ccccc3s2)cc([N+](=O)[O-])c1O,22µM*,?,-8%,56µM*,-51*,-6%
O=C(NCCS(=O)(=O)N1CCC2(CC1)OCCO2)c1ccccc1,/,-8%,12%,-1%,-3,-4%
COc1ccc(OC)c(CCNC(=O)CSc2ccsc2[N+](=O)[O-])c1,-11%,-22%[57.1 µM],45µM*,40µM*,-55*,?
CCOC(=O)C1=C(C)N(CCCCCC(=O)O)C(=O)NC1c1ccc(Br)cc1 (stereo unspecified),-5%,-1%,24%,-13%,-1,4%

# Screening data from PubChem BioAssay.
